# Screening results as filed in PubChem BioAssay.
# CtBP-E1A blk: qHTS Assay for Inhibitors of the CtBP/E1A Interaction. CtBP / adenovirus E1A interaction (AlphaScreen). AlphaScreen GST-E1A/His-CtBP binding, 1536-well; hits give low values. activity change, % (concentration not given with the values). 340,000 tested, 0.49% active. AID 651724, 2012
#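 In 5 uL wells, 23 nL compound meets equimolar GST-E1A and His-CtBP (5X stock 125 nM each) for 2 h, 37 °C. Beads (5X, 50 ug/mL) then 1 h, 37 °C, dark.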
# KCNH2 WT inh: qHTS for Inhibitors of KCHN2 3.1: Wildtype qHTS | Voltage-gated inwardly rectifying potassium channel KCNH2 (Homo sapiens), Q12809 | U2OS, BacMam KCNH2, thallium flux FluxOr; hits give low values | activity change, % at 1.84 µM | 340,000 tested, 0.37% active;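 active = maximum activity change below -70%; inconclusive = maximum activity change between -70% and -50%; inactive = maximum activity change above -50%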
# Target sequence (Q12809 whole entry, looked up): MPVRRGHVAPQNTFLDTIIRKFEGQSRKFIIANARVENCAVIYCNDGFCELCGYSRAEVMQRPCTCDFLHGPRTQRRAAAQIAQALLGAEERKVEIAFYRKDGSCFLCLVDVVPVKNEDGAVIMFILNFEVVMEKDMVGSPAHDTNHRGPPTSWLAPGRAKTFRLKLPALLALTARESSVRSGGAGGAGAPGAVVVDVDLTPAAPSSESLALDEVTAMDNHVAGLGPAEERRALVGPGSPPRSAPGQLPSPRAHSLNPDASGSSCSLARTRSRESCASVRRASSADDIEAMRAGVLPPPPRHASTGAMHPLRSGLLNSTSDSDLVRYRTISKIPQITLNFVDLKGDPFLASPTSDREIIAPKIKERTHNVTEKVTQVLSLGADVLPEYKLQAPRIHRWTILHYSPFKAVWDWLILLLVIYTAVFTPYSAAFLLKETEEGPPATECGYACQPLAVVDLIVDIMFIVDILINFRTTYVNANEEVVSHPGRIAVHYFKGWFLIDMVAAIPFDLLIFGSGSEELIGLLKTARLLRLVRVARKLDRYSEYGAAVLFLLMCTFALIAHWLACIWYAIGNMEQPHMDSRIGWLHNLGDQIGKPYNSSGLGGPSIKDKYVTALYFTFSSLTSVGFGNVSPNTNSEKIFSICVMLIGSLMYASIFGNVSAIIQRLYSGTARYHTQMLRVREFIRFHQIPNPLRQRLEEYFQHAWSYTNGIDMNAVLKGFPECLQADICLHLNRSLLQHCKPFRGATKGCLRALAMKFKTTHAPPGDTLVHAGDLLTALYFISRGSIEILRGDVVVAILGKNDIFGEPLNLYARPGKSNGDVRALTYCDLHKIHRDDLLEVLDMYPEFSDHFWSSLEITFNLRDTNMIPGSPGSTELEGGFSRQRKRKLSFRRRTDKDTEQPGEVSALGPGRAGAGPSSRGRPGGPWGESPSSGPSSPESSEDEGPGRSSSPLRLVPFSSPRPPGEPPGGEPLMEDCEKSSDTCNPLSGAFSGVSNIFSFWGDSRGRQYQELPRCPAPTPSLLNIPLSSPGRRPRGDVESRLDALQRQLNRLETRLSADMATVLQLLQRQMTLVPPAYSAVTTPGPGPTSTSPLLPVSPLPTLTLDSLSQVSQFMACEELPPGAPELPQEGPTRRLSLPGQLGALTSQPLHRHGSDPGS
#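 U2OS cells transduced with wild-type KCNH2 virus are loaded with FluxOr dye for 45 min, and thallium flux is measured in kinetic reads before and after stimulation buffer. Rate constants are normalized to DMSO controls.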
# KCNH2 3.1 inh: qHTS for Inhibitors of KCHN2 3.1: Mutant qHTS; Potassium voltage-gated channel subfamily H member 2, brain isoform KCNH2 3.1 (human); U2OS KCNH2 3.1, thallium flux FluxOr; hits give low values; activity change, % (tested at about 1.8 µM); 340,000 tested, 0.95% active; AID 720553, 2013;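 active = maximum activity change below -70%; inconclusive = maximum activity change from -70% to -50%; inactive = maximum activity change above -50%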;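 note: thallium influx rate constant from kinetic fluorescence after stimulation buffer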
#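 Virally transduced U2OS (3.1 isoform, 4 h infection in dark at RT) → overnight 37 C → FluxOr + Red40 in HBSS/HEPES, 45 min → stimulation buffer, 2 min kinetic read → rate constant vs DMSO controls.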
# JMJD2E inh: qHTS Assay for Inhibitors of Human Jumonji Domain Containing 2E (JMJD2E); JMJD2E catalytic domain, FDH-coupled NADH fluorescence (FDH is formaldehyde dehydrogenase); Potency, µM (doses to about 57.1 µM), inactives show top-dose activity change, negative = inhibition, actives largely listed as inhibitors; 230,000 tested, 1.6% active; AID 2147, 2009; active = well fitted inhibition curve with a large enough effect, not every such curve was filed as active; inconclusive = small, poorly fitted or top-dose-only effect, or another doubt; inactive = no such curve, though single readings can be large or run the other way;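 note: potency is the fitted concentration of half-maximal effect; 0% = wells with enzyme and -100% = buffer wells without enzyme; nearly all actives have a fitted effect of over 50% in size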
# Six1-Eya2 inh: qHTS Assay for Inhibitors of the Six1/Eya2 Interaction | AlphaScreen GST-Six1/His-Eya2 binding, biochemical; hits give low values | activity change, % (test concentration not listed) | 360,000 tested, 0.56% active | AID 651725, 2012
#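 AlphaScreen luminescence read after one hour at 37 °C in darkness. Pin-transferred compounds met GST-Six1 and His-Eya2 protein (5X stock 250 nM/500 nM) plus glutathione donor and Ni-chelate acceptor beads (5X, 50 ug/mL).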
# * marks the source's active call; other numbers are inactive results; u = inconclusive; x = no result given; ! = not active in a repeat. A selection: hits, their analogues and other compounds. The true share with any hit is near 2%. Cut-off read from the data, not from the text of the source, unless noted: active = activity change below about -65%; inconclusive = mostly about -30% to -63%; inactive = weaker than that. Unless noted, % is set by controls: 0 for no effect and ±100 for the full control effect.
SMILES,CtBP-E1A blk,KCNH2 WT inh,KCNH2 3.1 inh,JMJD2E inh,Six1-Eya2 inh
Cc1ccc(S(=O)(=O)N2CCOCC2)cc1C(=O)OC(C)C(=O)NC1CCCC1 (stereo not given),5.0,-1.4,-0.9,x,8.0
COc1cc(N(C)C)ccc1C=c1c2ccccc2n2c1cc(-c1ccccc1)[n+]2C,-79.9*,-2.3,x,x,-80.3*
COC(=O)c1cc(Nc2cc(C)nc3ncnn23)cc(C(=O)OC)c1,-0.6,-2.0,-0.4,4.1%,2.7
CCOC(=O)c1cc(-c2ccccc2)sc1NC(=O)CCN1C(=O)c2ccccc2C1=O,11.6,19.8,16.7,9.3%,8.5
CCOC(=O)Cc1csc(NC(=O)CCN2C(=O)c3ccccc3C2=O)n1,-9.0,-6.3,-213.0*,-1.9%,-8.8
COc1ccc(C(=O)NC2CC2)cc1OC1CCN(Cc2ccccc2)CC1,-5.1,-22.7,x,x,14.3
CCCCC1=CC2=CC(=O)C(C)(OC(=O)CC)C(=O)C2=CN1c1ccc(OC)cc1 (stereo not given),-21.1,2.5,-32.4,u,-16.6
CSc1ccc(CN2CCC(Cc3ccccc3)CC2)cc1,x,-1.9,u,x,-6.5
O=C(COC(=O)c1cc(Cl)ccc1[N+](=O)[O-])Nc1cccc2ccccc12,-1.5,-0.9,-13.6,3.0%,-2.1
Cc1ccc(S(=O)(=O)N/N=C2/CC(c3ccccc3)Oc3ccccc32)cc1 (stereo not given),-3.8,-5.3,-109.7*,-6.3%,-9.3
CCSC1=NC(=O)/C(=C2/C=Cc3ccccc3N2CC)S1,-74.2*,2.4,-2.5,-4.7%,-79.1*
CCOC(=O)C1=C(C)N=C2c3ccccc3C(=O)C2C1c1ccc(Cl)cc1 (stereo not given),u,-17.3,-104.8*,1.8%,u
Cc1c(C(=O)N2CCN(C3CCS(=O)(=O)C3)CC2)oc2c(F)cccc12 (stereo not given),18.6,-4.9,24.0,x,6.7
OCCOCCn1c(C2CCCN2c2nc(-c3ccc(F)cc3)cs2)nc2cc(C(F)(F)F)ccc21 (stereo not given),-4.0,-102.8*,-101.4*,x,-4.0
Cc1[nH]c2c(C)cccc2c1CCNC(=O)c1ccc2c(c1[N+](=O)[O-])C(=O)c1ccccc1C2=O,-91.7*,-3.4,1.3,13.3%,-65.3*
COCc1cc(CN2CCN(C)CC2)c(O)c2ncccc12,-93.5*,-26.5,-0.9,0.3%,-91.7*
O=c1ccc2ccc(O[C@@H]3O[C@H](CO)[C@@H](O)[C@H](O)[C@H]3O)c(O)c2o1,0.7,-43.2,14.8,-4.3%,3.1
Cc1ccc(/C=N/n2c(-c3cccnc3)n[nH]c2=S)s1,-1.3,5.4,3.9,0.9%,0.0
CN1CCC(=O)N([C@H](CSc2ccccc2)Cc2ccccc2)CC1,0.1,x,x,x,-3.6
COc1cccc(/C=N/NC(=O)CSc2cccc3cccnc23)c1,-94.1*,-0.1,6.2,u,-93.6*
Cc1ccc(-c2nnn(CC(=O)N(CC(=O)NC3CCCC3)c3ccc(F)cc3)n2)o1,-0.1,-73.9*,5.6,x,6.2
CCOC(=O)c1c(CN(C)C)n(C)c2ccc(OC(C)=O)cc12,3.9,4.7,-11.5,u,4.9
Cc1ccc(S(=O)(=O)N2CCN(C(=O)COC(=O)c3ccc(Cl)nc3)CC2)c(C)c1,x,-162.2*,-17.5,x,-2.6
O=C1CCN(CCc2ccccc2)CCN1[C@H](CO)Cc1ccccc1,-11.4,x,x,x,-9.0
COc1ccc(CCn2c(NN=C(C)C)nc3c2c(=O)[nH]c(=O)n3C)cc1,u,3.9,-1.2,u,u
SMILES,CtBP-E1A blk,KCNH2 WT inh,KCNH2 3.1 inh,JMJD2E inh,Six1-Eya2 inh
CC1(C)N=C(N)N=C(N)N1c1ccc(OCC(=O)Nc2ccccc2)c(Cl)c1,-0.1,-11.3,7.2,x,0.1
COc1ccc(C(CC(=O)O)c2ccc3c(c2)OCO3)cc1 (stereo not given),2.3,7.9,10.3,x,-7.7
O=C(Nc1ccc(CN2CCOCC2)cc1)c1ccc(-c2ccc(Br)cc2)o1,0.0,11.8,-103.0*,-15.3%,-8.5
Cc1cccc2c1Sc1ccc(Cl)cc1CC2N1CCNCC1 (stereo not given),16.6,-1.6,-11.3,x,0.0
O=C1C(Nc2ccccc2)=C/C(=N/S(=O)(=O)c2cccs2)c2ccccc21,u,-15.5,-20.8,u,-85.6*
CN1CCN(c2nc(NCCOC34CC5CC(CC(C5)C3)C4)nc(OCC(F)(F)F)n2)CC1,-1.1,24.2,-71.2*,-3.0%,-5.8
O=C1Nc2ccc([N+](=O)[O-])cc2OC1CCN1CCCC1 (stereo not given),3.2,-0.4,-6.3,-10.9%,7.2
CN(C)c1ccc(N2C(=NC(=O)CCC3CCCC3)SC3CS(=O)(=O)CC32)cc1 (stereo not given),1.2,-281.2*,-1.0,x,-3.7
Cc1ccc(C2C3=C(CCCC3=O)OC3=C2C(=O)CCC3)cc1,-5.0,8.5,2.7,2.2%,16.0
CCCCC1=CC2=CC(=O)C(C)(OC(=O)CC)C(=O)C2=CN1Cc1ccc2c(c1)OCO2 (stereo not given),-15.9,2.6,6.7,17.8µM*!,-13.4
Cn1c2ccccc2c2cc([N+](=O)[O-])ccc21,0.7,0.7,0.3,4.5%,-4.0
CC(=O)N(C)c1ccc(NC(=O)Nc2ccc(C)cc2)cc1,7.4,2.9,14.8,8.1%,0.1
NS(=O)(=O)c1ccc(N/N=C/c2ccc(O)c(O)c2O)c([N+](=O)[O-])c1,u,-4.5,20.3,2.82µM*,u
O=C(N/N=C\c1ccc(CN(Cc2ccc(Cl)cc2)S(=O)(=O)c2ccccc2)o1)C(=O)Nc1ccc(F)cc1,-1.1,-48.0,-75.5*,u,-2.5
O=C(COc1ccc(Cl)cc1)N/N=C/c1cccc2cccnc12,u,6.4,x,x,u
COc1ccc(OC)c(-c2nc(C(=O)NC3CCN(Cc4ccccc4)CC3)cc3c2[nH]c2ccccc23)c1,-25.6,u,-97.1*,x,-18.7
CCOC(=O)c1ccc(N2N=C(C)/C(=C/C=C/c3ccco3)C2=O)cc1,5.5,-8.7,11.9,-21.0%,-0.7
Cc1[nH]c2ccccc2c1CCNC(=O)c1ccc2c(c1[N+](=O)[O-])C(=O)c1ccccc1C2=O,10.7,4.7,-12.7,3.7%,-73.3*
CC(C)C(N)c1csc(Nc2ccccn2)n1 (stereo not given),-90.7*,x,x,x,-83.2*
Cc1ccc(C(=O)N/C(=C/c2ccccc2F)C(=O)NCCCn2ccnc2)cc1,1.9,-32.8,-17.9,x,-0.1
Nc1ccc(SCC(=O)Nc2cccc([N+](=O)[O-])c2)cc1,-2.2,-5.0,-4.2,-1.6%,-12.8
O=Cc1ccc(O)c2ncccc12,-67.4*,1.5,11.6,3.16µM*,-73.6*
COc1ccccc1NC(=O)COC(=O)C1C2CC3OC(=O)C1C3C2 (stereo not given),-13.4,7.2,-6.1,x,-20.0
Cc1cccc(NS(=O)(=O)c2ccc(C(=O)NCC3(N4CCCCC4)CCCCC3)cc2)c1C,8.3,8.4,-77.8*,x,-3.0
CC1(C)CCCN(C(=O)N2c3ccccc3Sc3ccccc32)C1,9.2,0.0,12.3,-3.6%,-2.9
Cc1cccc(-c2cc3c(nn2)-c2ccccc2C3=O)c1,-14.3,-7.7,4.8,3.1%,-16.7
